From PubChem BioAssay come the findings set out here.

A number with no mark means an inactive call. For some of these results: Potency and affinity values are given separately. Calls of active or inactive are those of the source. Unless noted, no rule for the calls is given here.

A short description of test [1]: antimalarial activity against Dd2 strain (AID 2302;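 active = growth inhibition above 50% at the single 2 µM test dose, taken to imply half-maximal potency below 2 µM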;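 also: 0% = DMSO untreated growth and 100% = chloroquine plus artemisinin killed control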). The note with it: P. falciparum Dd2 in RBCs, LDH growth readout, 72 h; at 2 µM; hits give high values.
A short description of test [2]: HepG2 cytotoxicity, primary screen, cytotoxicity control for P. falciparum antimalarial project, cell-based, ATP luminescence (AID 2303;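 active = inhibition above 50%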;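 also: 0% = DMSO wells and 100% = digitonin-killed cells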). Conditions: HepG2 viability, 24-48 h, at 10 µM, hits give high values.
In test [3] the target is L-lactate dehydrogenase (Plasmodium falciparum (isolate CDC / Honduras)) (UniProt Q27743). Kind of test: PfLDH activity inhibition – cell lysate, 3D7 strain, counter-screen for P. falciparum growth inhibition project (AID 2304).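 Also: 0% = vehicle and 100% = reference inhibitor.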 The note with it: P. falciparum 3D7 crude extract, LDH APAD/NBT absorbance; at 2 µM; hits give high values. Background: The purpose of a counterscreen is to sort out artefacts and off-target activity.
Sequence of L-lactate dehydrogenase (Plasmodium falciparum (isolate CDC / Honduras)) (Q27743 whole entry, looked up): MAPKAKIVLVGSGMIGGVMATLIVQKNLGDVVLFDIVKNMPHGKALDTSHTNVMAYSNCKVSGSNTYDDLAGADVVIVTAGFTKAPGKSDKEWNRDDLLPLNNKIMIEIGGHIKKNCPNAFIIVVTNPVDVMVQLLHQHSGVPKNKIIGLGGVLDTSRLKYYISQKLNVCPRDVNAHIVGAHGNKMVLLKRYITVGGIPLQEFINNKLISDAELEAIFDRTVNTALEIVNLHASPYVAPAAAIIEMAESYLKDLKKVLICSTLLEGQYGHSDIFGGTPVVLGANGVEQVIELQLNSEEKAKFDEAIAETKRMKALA

Test [4] is described as follows: inhibition of 3D7 malaria parasite growth – strain 3D7 (AID 2306).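 Also: 0% = DMSO wells and 100% = chloroquine plus artemisinin control wells.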 The note with it: P. falciparum 3D7 erythrocytic growth, LDH absorbance, 72 h; at 2 µM; hits give high values.
In test [5] the target is Calcium-dependent protein kinase 1 (Plasmodium falciparum (isolate 3D7)) (UniProt P62344). Kind of test: PfCDPK1 kinase inhibitors, biochemical, TCAMS library (AID 1159585; cut-off not given, nearly all actives have IC50 up to about 0.98 µM;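 also: inhibitors leave more ATP so luminescence rises with inhibition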). The note with it: recombinant PfCDPK1, Kinase-Glo ATP depletion luminescence. (In general: Kinase-Glo reads ATP consumption through a luciferase reaction.)
Sequence of Calcium-dependent protein kinase 1 (Plasmodium falciparum (isolate 3D7)) (P62344 whole entry, looked up): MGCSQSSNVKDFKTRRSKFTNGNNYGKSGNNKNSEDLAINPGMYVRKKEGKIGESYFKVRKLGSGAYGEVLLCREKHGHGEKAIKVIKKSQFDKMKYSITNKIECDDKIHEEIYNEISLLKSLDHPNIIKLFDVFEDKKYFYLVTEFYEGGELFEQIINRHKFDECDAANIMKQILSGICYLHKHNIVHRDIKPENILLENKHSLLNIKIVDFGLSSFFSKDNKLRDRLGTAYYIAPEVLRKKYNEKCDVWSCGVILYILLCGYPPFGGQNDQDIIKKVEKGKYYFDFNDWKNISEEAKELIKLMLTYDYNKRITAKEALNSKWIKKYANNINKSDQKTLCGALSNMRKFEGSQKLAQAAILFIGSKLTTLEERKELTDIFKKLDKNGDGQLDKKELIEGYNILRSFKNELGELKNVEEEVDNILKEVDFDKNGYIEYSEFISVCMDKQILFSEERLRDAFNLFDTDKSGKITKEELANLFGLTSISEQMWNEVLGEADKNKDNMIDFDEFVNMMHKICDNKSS
The target in test [6] is Plasmodium falciparum protein kinase 6 (PK6, PF3D7_1337100) (UniProt Q8IDW1). Kind of test: PfPK6 kinase inhibitors, biochemical, TCAMS library (AID 1159586). Conditions: recombinant PfPK6, Kinase-Glo ATP depletion luminescence.
Sequence of Plasmodium falciparum protein kinase 6 (PK6, PF3D7_1337100) (Q8IDW1 1-305): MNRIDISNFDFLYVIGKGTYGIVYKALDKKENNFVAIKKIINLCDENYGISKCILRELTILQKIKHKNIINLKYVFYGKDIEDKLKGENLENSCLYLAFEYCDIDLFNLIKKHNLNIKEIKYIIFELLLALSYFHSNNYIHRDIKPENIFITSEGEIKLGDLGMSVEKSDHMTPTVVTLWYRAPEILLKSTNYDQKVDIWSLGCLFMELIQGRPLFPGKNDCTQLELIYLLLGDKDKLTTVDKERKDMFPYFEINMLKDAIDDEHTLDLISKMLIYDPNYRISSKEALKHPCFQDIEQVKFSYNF
Test [7] deals with Protein kinase 7 (PK7), Plasmodium falciparum 3D7 (PF3D7_0213400) (UniProt Q7YTF7). Kind of test: inhibition of Plasmodium PK7 catalytic activity – biochemical, TCAMS antimalarial set, Kinase-Glo luminescence (AID 1159587). Conditions: recombinant PfPK7, Kinase-Glo ATP depletion luminescence.
Sequence of Protein kinase 7 (PK7), Plasmodium falciparum 3D7 (PF3D7_0213400) (Q7YTF7 1-343): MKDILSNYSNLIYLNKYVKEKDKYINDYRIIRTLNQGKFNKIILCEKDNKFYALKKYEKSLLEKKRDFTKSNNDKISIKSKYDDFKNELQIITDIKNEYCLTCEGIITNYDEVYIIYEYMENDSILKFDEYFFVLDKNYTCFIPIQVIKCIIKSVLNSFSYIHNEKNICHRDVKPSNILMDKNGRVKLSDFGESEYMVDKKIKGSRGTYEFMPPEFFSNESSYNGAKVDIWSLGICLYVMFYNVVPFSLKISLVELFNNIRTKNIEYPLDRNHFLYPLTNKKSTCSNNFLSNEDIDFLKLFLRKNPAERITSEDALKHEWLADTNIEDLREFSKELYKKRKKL
Test [8] deals with Calcium-dependent protein kinase 4 (Plasmodium falciparum (isolate 3D7)) (UniProt Q8IBS5). The experiment in a line: PfCDPK4 kinase inhibitors, biochemical, TCAMS library (AID 1159588; cut-off not given, nearly all actives have IC50 up to about 0.91 µM). Conditions: recombinant PfCDPK4, Kinase-Glo ATP depletion luminescence.
Sequence of Calcium-dependent protein kinase 4 (Plasmodium falciparum (isolate 3D7)) (Q8IBS5 whole entry, looked up): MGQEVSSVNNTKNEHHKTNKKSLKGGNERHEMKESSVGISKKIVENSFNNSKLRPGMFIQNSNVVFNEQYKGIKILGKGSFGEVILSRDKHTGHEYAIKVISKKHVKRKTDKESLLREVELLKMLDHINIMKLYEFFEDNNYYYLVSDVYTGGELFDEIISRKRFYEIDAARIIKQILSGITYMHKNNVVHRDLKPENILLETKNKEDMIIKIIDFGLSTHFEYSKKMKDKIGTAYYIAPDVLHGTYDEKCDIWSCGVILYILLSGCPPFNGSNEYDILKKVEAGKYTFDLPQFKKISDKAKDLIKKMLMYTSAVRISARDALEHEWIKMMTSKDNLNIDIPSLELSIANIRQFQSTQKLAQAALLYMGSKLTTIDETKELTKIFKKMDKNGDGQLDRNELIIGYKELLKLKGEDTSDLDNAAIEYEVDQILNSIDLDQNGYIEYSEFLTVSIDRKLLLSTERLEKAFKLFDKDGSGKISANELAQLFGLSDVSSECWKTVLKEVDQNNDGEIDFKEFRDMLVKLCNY

The inhibition is the change of the read-out against control, counted positive when it falls. For the compound `CN(c1ccc(NC(=O)c2cccc(F)c2)cc1)C1CCCN(Cc2cccc(O)c2)C1` (stereo not given), the growth inhibition was 2% in test [1] and 85% (active) in test [4]. The inhibition in test [2] is 13%; in test [3] it was -3%. For the same compound, the result in test [5], in test [6], in test [7] and in test [8] was inactive.
With `COc1ccc(-c2ccc(CNC(=O)c3ccc(C#N)cc3)c(F)c2)cc1CN1CCCN(C)CC1`, the growth inhibition was 1% in test [1] and 90% (active) in test [4]. Also, the figures for the inhibition in test [2] and in test [3] were 6% and -10%, respectively. The result in test [5], in test [6], in test [7] and in test [8] was inactive.
For `CCCc1cc(OC)c(CC2c3cc(O)c(C)cc3CCN2C)cc1OC` (stereo not given), the growth inhibition is 89% (active) in test [1] and 99% (active) in test [4]. The inhibition in test [2] is 32%; in test [3] it was -2%. For the same compound, the outcome in test [5], in test [6], in test [7] and in test [8] was inactive.
Turning to `COc1cc(-c2nc(-c3ccccc3)c(-c3ccccc3)[nH]2)ccc1OCCN(C)C`, the growth inhibition in test [1] was 100% (active); in test [4], 101% (active). The results for the inhibition in test [2] and in test [3] were -8% and 5%, respectively. In addition, the outcome in test [5], in test [6], in test [7] and in test [8] was inactive.
With `CC(=O)C1=NN(c2ccc(Cl)cc2)C(c2cccs2)N1c1ccccc1` (stereo not given), the growth inhibition in test [1] is 70% (active); in test [4], 88% (active). For the same compound, the inhibition in test [2] is -3%; in test [3] it was 3%. The result in test [5], in test [6], in test [7] and in test [8] was inactive.
In the case of `COc1ccc(C=NNc2cc(C)nc3ccccc23)c2ccccc12`, the growth inhibition in test [1] is 69% (active); in test [4], 99% (active). Besides, the inhibition was 26% in test [2] and -1% in test [3]. Also, the outcome in test [5], in test [6], in test [7] and in test [8] was inactive.
As to `Cc1ccc(-c2ccc(NC(=O)N3CCc4cc(Br)c(N5CCN(C)CC5)cc43)cc2)cn1`, the results for the growth inhibition in test [1] and in test [4] were 16% and 80% (active), respectively. Moreover, the inhibition in test [2] was 86% (active); in test [3] it was -3%. The result in test [5], in test [6], in test [7] and in test [8] was inactive.
On to `Fc1ccc2nc(-c3ccc(-c4ccc(CNCCc5cccnc5)cc4)s3)[nH]c2c1`, for which the growth inhibition in test [1] is 99% (active); in test [4], 100% (active). For the same compound, the inhibition was 40% in test [2] and -7% in test [3]. The result in test [5], in test [6], in test [7] and in test [8] was inactive.
`COc1cccc(OC2CCN(C(=O)c3ccc(-c4ccc(N5CCCC5=O)cc4C)cc3)CC2)c1`: the growth inhibition is 80% (active) in test [1] and 85% (active) in test [4]. In addition, the inhibition is 42% in test [2] and -3% in test [3]. Moreover, the outcome in test [5], in test [6], in test [7] and in test [8] was inactive.
In the case of `CCN(C)CCCn1c(N(C)C)nc2cc(-n3cnc4cc(-c5ccc(Cl)cc5)sc4c3=O)ccc21`, the growth inhibition is 12% in test [1] and 80% (active) in test [4]. Also, the figures for the inhibition in test [2] and in test [3] were 83% (active) and 5%, respectively. Also, the outcome in test [5], in test [6], in test [7] and in test [8] was inactive.
In the case of `CC(=O)Nc1ccc(Nc2cc(C)nc(Nc3ccc(NC(C)=O)cc3)n2)cc1`, the growth inhibition in test [1] is 65% (active); in test [4], 99% (active). In addition, the inhibition was 4% in test [2] and -2% in test [3]. Besides, the outcome in test [5], in test [6], in test [7] and in test [8] was inactive.
Regarding `CCCc1cc(Cc2cnc(N)nc2N)cc(CCC)c1OCCCC(=O)OCC`, the growth inhibition was -5% in test [1] and 94% (active) in test [4]. Further, the inhibition in test [2] was -8%; in test [3], -2%. In addition, the result in test [5], in test [6], in test [7] and in test [8] was inactive.
For `Nc1c2c(nc3ccc(NC(=O)CCCc4ccccc4)cc13)CCCC2`, the growth inhibition in test [1] is 42%; in test [4], 101% (active). Also, the inhibition in test [2] was 73% (active); in test [3] it was -1%. Also, the result in test [5], in test [6], in test [7] and in test [8] was inactive.
Turning to `N#Cc1ccc(CN2CCC(Oc3ccc(NC(=O)c4cccs4)cc3Cl)CC2)cc1`, the growth inhibition in test [1] was 96% (active); in test [4] it was 95% (active). Besides, the inhibition in test [2] is 26%; in test [3], -1%. The result in test [5], in test [6], in test [7] and in test [8] was inactive.
For `O=C(NC1CCN(Cc2ccccc2)CC1)c1cccc(Nc2nc(-c3ccccc3)cs2)c1`, the growth inhibition in test [1] was 3%; in test [4], 84% (active). Further, the inhibition in test [2] was 70% (active); in test [3] it was 3%. The result in test [5], in test [6], in test [7] and in test [8] was inactive.
In the case of `N#Cc1ccc(-c2ccc(C(=O)NCCCCN3CCC(c4cc(Br)c5c(c4OCC(N)=O)CCCC5)CC3)cc2)cc1`, the values for the growth inhibition in test [1] and in test [4] were 89% (active) and 100% (active), respectively. Moreover, the inhibition in test [2] is 23%; in test [3], 6%. The outcome in test [5], in test [6], in test [7] and in test [8] was inactive.
Take `Cc1[nH]c(C)c(-c2ccc(C(=O)c3ccc(Cl)cc3)cc2)c(=O)c1Cl`: the results for the growth inhibition in test [1] and in test [4] were 95% (active) and 98% (active), respectively. The figures for the inhibition in test [2] and in test [3] were -1% and 4%, respectively. The result in test [5], in test [6], in test [7] and in test [8] was inactive.
Consider `COc1ccc(-c2cc3ncn(CC(=O)N4CCN(c5cccc(OC)c5)CC4)c(=O)c3s2)cc1`, for which the growth inhibition is 26% in test [1] and 84% (active) in test [4]. Moreover, the figures for the inhibition in test [2] and in test [3] were 49% and -7%, respectively. The result in test [5], in test [6], in test [7] and in test [8] was inactive.
As for `CC(C)[C@H](NC(=O)c1ccc(O)c(-c2ccc(Cl)c(Cl)c2)c1)C(=O)NCCN1CCOCC1`, the growth inhibition is 44% in test [1] and 95% (active) in test [4]. Besides, the results for the inhibition in test [2] and in test [3] were -4% and -1%, respectively. In addition, the outcome in test [5], in test [6], in test [7] and in test [8] was inactive.
On to `O=C(Nc1ccc(C(F)(F)F)cc1)N[C@H]1CCN(CCCCCNC(=O)[C@@H]2C[C@H]2c2ccc(Cl)c(Cl)c2)C1`, for which the results for the growth inhibition in test [1] and in test [4] were -1% and 96% (active), respectively. Also, the results for the inhibition in test [2] and in test [3] were 41% and -2%, respectively. The outcome in test [5], in test [6], in test [7] and in test [8] was inactive.
